Bioassay records: PubChem BioAssay, Broad Institute
aSyn 5UTR act: Activators via SNCA 5'UTR binding, MLPCN. alpha-synuclein 5'UTR reporter, activators screen. activity score, % (tested at 7.5 µM), hits read low. hit rate 7.1% among 300,000. AID 1814; in the data active = activity score below about -60%
Hits are given with their value; . = inactive. These entries were drawn from the full list.

SMILES | aSyn 5UTR act
COc1ccc(/C=N/Nc2ncnc3sc(C)c(C)c23)cc1 | -114.1
COc1ccc2c(c1)C(C)=CC(C)(C)N2S(=O)(=O)c1ccc(NC(C)=O)cc1 | .
Oc1ccc(/C=N/NC(=S)Nc2cccnc2)cc1O | -141
Cc1ccc(NC(=O)c2sc(Cl)nc2-c2ccccc2)cc1 | -63
COc1ccc(NC(=O)O/N=C/c2ccccc2)cc1 | -140
COCc1c(C(=O)Nc2ccc(Cl)cc2F)oc2ccccc12 | -116
Cc1ccc(C(=O)Nc2c3c(nn2C(C)(C)C)CS(=O)(=O)C3)cc1[N+](=O)[O-] | -79
CC(=O)Cn1ncc(Br)c(Br)c1=O | -87
CC(=O)NCc1ccc(-c2csc(-c3cccs3)n2)cc1 | -125.6
CC(=O)N1N=C(c2ccc(C)cc2)CC1c1ccco1 (stereo unspecified) | -98
COc1cc(-c2onc3ccc(Br)cc23)cc(OC)c1OC | .
CCCn1c(CNc2ccc(Br)cc2)nc2ccccc21 | -119
Cc1cccc(NC(=O)c2ccc(N3CCCCC3)c([N+](=O)[O-])c2)n1 | -157
COc1ccc(NC(=O)CSc2nc(SC)ns2)cc1 | -145
CC(C)c1nnc(NC(=O)c2ccc3c(c2)OCO3)s1 | .
Cc1ccc(-c2nnc(SCC(C)C)n2C)cc1 | -146.0
S=c1[nH]nc(COc2ccccc2)n1/N=C/C(Cl)=C/c1ccccc1 | -129
COC(=O)c1ccc(/C=N/Nc2nc3ccccc3[nH]2)cc1 | -176
Cc1nc(-c2ccccn2)sc1C(=O)Nc1ccc(Cl)c(Cl)c1 | -78.4
COc1ccc(NC(=O)c2sc(SC)nc2N)cc1 | -197
Cc1cc(NC(=O)c2ccc([N+](=O)[O-])o2)ccc1NC(=O)c1ccco1 | -110
C(=N\N1CCN(c2ccccn2)CC1)/c1ccccn1 | -115
CC(=O)c1ccc(OCc2cc(C(=O)N3CCN(c4ccccc4)CC3C)no2)cc1 (stereo unspecified) | -163
C(=N\Nc1nc2ccccc2[nH]1)/c1c[nH]c2ccccc12 | -224
COCCC1CCCCN1C(=O)c1cc(COc2cccc(C(C)=O)c2)on1 (stereo unspecified) | -96
SMILES | aSyn 5UTR act
Cc1ccn2cc(-c3cccc(NC(=O)c4ccccc4)c3)nc2c1 | -82
COc1ccc(NC(=O)c2cc3sccc3n2Cc2ccc(F)cc2)cc1OC | -76
O=C1c2ccccc2S(=O)(=O)c2cc(N3CCC4(CC3)OCCO4)ccc21 | -118.1
Cc1nc2ccc(NC(=O)N(C)c3ccccc3)cc2s1 | -119
CN(C)c1ccc(C(=O)c2ccccc2)cc1 | -119
COc1ccc(-c2cc(C(=O)N3CCCCCC3)no2)cc1OC | -124
Oc1ccccc1/C=N/Nc1ccccc1 | -133.2
Cc1ccc(Nc2nc(CSc3nnc(-c4ccc(F)cc4)n3C)cs2)cc1 | -144.0
CCOC(=O)N1CCC(NC(=O)c2ccc3c(c2)sc2nc(-c4ccc(OC)cc4)cn23)CC1 | -98
O=C(c1ccc(Br)cc1)c1cc([N+](=O)[O-])ccc1N1CCCCC1 | .
COc1ccc(/C(=N/Nc2ncnc3ccccc23)C(=O)O)cc1 | -79.1
COc1ccccc1N1CCN(/N=C/c2cc(Br)ccc2F)CC1 | -93
Cc1cc(C)c(NN=c2c(=O)c3ccccc3c2=O)c(C)c1 | -125
CC(C)(C)c1ccc(C(=O)Nc2cccnc2)cc1 | -91
[O-]/[N+](=C\c1ccncc1)c1ccc(Br)cc1 | -225
CC(C)(C)n1ncc2c(=O)n(CC(=O)NCc3ccccc3Cl)cnc21 | -90.2
Cn1ncc2c(O/N=C(\N)c3ccc(C(C)(C)C)cc3)ncnc21 | .
Cc1ccc(NC(=O)Nc2ccc(F)cc2)nc1 | -108
COC(=O)c1sc(NC(=O)Cc2cccs2)nc1C | -69
Cc1ccc(NC(=O)c2cccc(Cl)c2)nc1 | -75
Cn1cccc1CNC(=O)Nc1ccc(Cl)cc1 | -115
O=[N+]([O-])c1cccnc1Oc1ccc(C2SCCS2)cc1 | -106
CCOC(=O)C(CC)(CC)C(=O)/C=C/c1cccc(Br)c1 | -74
OCCOc1ccc(C2=NCCO2)cc1 | -72
CNC(=O)c1ccc(-c2nc(-c3ccccc3)cs2)cc1 | -116
SMILES | aSyn 5UTR act
O=C(N/N=C/c1ccc(OC(=O)c2ccco2)cc1)c1ccccn1 | -123
NC(=O)c1c(/N=C/c2cccnc2)sc2c1CCCC2 | -102
COc1ccc2nc(NC(=O)CSc3ccccc3)sc2c1 | -128
[O-]/[N+](=C/c1cccnc1)c1ccc(Br)cc1 | -95
Cc1ccc(NCc2nc3ccccc3n2CCOc2ccccc2)cc1 | -136
Cc1ccn2c(c1)nc(=S)n2C(=O)c1ccco1 | -202
COC(=O)c1c(N)sc(C(=O)NCCc2ccccc2)c1C | .
CCCCNC(=O)Nc1ccc(C2SCCS2)cc1 | -91
CN1CCc2nc(SCC(=O)Nc3ccc(Cl)cc3)c(C#N)cc2C1 | -65
N#C/C(=C/c1ccc(N2CCCCCC2)o1)c1ccc(Cl)cc1 | -299
O=C(N=C1N=C2C=CC=CN2Cc2ccccc21)c1ccc(S(=O)(=O)N2CCCC2)cc1 | -134
O=C(/C=C/c1ccc(Cl)c(Cl)c1)NC1=NCCS1 | -103.6
CC(C)(C)C(=O)NC(=S)NCCc1ccccc1 | -92
Cc1ccccc1NC(=O)c1cc2ccccn2n1 | -108.6
O=C(Nc1ccccc1Cl)c1cc(=O)c2ccccc2o1 | -144.4
CSc1cccc(NC(=O)c2cccc3cccnc23)c1 | -134
Cc1nn(-c2ccccc2)cc1C(=S)Nc1ccccc1 | -171.0
COc1cccc(/C=N/NC(=O)N/N=C/c2cccc(OC)c2O)c1O | .
Cc1nc(-c2ccc(C(=O)Nc3cccc(Br)c3)cc2)cs1 | -142.8
CC(=O)Oc1ccc2cc(-c3nc4ccccc4n3C)c(=O)oc2c1 | -225.7
COc1ccc(CC(=O)Nc2cc3oc4ccccc4c3cc2OC)cc1 | -161.5
Clc1ccc(Oc2cnc3ccccc3n2)cc1 | -80
Cc1cc(-c2nc3ncccc3o2)ccc1NC(=O)CC(C)C | -75
O=C(Oc1ccc(NC2=C(Cl)C(=O)c3ccccc3C2=O)cc1)c1ccc([N+](=O)[O-])cc1 | -109
O=C(Nc1nc(-c2ccccc2)cs1)c1ccccc1NS(=O)(=O)c1ccc(F)cc1 | .
SMILES | aSyn 5UTR act
Cc1cccc(NC(=O)Nc2cc(C)on2)c1 | -73
O=C(Nc1ccc(F)c(Cl)c1)c1nsc(Cl)c1Cl | -110
Cc1cc(NC(=O)CCCS(=O)(=O)c2nc(-c3cccs3)cc(C(F)(F)F)n2)no1 | -91.9
CCN(CC)S(=O)(=O)c1cc([N+](=O)[O-])ccc1NNC(=O)Nc1ccc(Cl)c(Cl)c1 | .
Cn1c(N)c(-c2nc3cccnc3n2C)sc1=S | -95
CCOC(=O)c1c(C)[nH]c(C(=O)OCC(=O)c2ccccc2)c1C | -99
O=C(Nc1csc([N+](=O)[O-])c1)Nc1ccccc1Cl | -89
Cc1ccc(C(=O)N/N=c2\sc3ccccc3n2C)cc1 | -62
Clc1cccc(Nc2nc(-c3cccnc3)cs2)c1 | -270.8
CC(C)c1ccccc1-n1c(SCC(=O)c2ccc3c(c2)NC(=O)CO3)nc2ccccc2c1=O | .
CC(C)C(=O)Nc1ccc(NC(=O)c2ccco2)cn1 | -86
CC(=O)Nc1ccccc1NC(=O)C/C(C)=N/NC(=O)c1ccccn1 | -114
Cc1ccc(C(=O)/C=C/Nc2cccc([N+](=O)[O-])c2)o1 | -167.2
CSc1ccc(/C=C/C(=O)NC(=O)c2ccccc2O)cc1 | -119
COc1cc2c(cc1NC(=O)c1ccccc1F)CCCC2 | -270
O=C(O)/C=C/C(=O)c1ccc2c(c1)CCc1ccccc1-2 | -111
CN(C)c1ccc(/C=N/NC(=O)c2sccc2-n2cccc2)cc1 | -150.0
O=C(Nc1ccc(O)cc1)c1ccc(C(=O)c2ccccc2)o1 | -120.4
COc1cc(C=O)ccc1OCCSc1ccc(C)cc1 | -129
Cc1cccc2c1-c1sc(C(=O)Nc3nccs3)cc1CO2 | -213
